Source: PubChem BioAssay
RORgamma inh = inhibitors of mouse ROR gamma transcriptional activity; Potency, µM (highest dose often 53.6 µM), without a hit: top-dose activity change, negative = inhibition, most hits filed as inhibitors; hit rate 5.4% among 310,000; Drosophila S2 Gal4-RORgamma UAS-luciferase reporter, 20 h; note: potency is the fitted concentration of half-maximal effect; nearly all actives have a fitted effect of over 60% in size
Target sequence (P51450 whole entry, looked up, the tested form may be a part): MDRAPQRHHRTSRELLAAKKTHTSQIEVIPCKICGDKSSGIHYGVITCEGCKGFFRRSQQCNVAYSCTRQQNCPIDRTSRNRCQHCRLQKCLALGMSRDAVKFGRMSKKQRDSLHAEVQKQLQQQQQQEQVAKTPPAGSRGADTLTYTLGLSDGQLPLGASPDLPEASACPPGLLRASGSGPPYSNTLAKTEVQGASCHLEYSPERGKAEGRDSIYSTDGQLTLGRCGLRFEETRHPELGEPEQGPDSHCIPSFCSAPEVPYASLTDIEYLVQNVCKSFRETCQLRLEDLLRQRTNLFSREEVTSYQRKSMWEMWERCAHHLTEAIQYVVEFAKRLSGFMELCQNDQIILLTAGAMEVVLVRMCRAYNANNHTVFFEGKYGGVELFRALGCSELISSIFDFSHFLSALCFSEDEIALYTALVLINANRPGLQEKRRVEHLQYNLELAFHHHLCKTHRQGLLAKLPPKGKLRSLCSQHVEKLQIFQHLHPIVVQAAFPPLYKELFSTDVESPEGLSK
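Compounds are pin-transferred onto Drosophila Schneider cells expressing a copper-inducible Gal4–ROR gamma transactivation domain fusion. After 1 hr, copper sulfate is added to 700 uM final; luciferase is read 20 hr later.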
TDP1 cell noCPT = qHTS for Inhibitors of human tyrosyl-DNA phosphodiesterase 1 (TDP1): qHTS in cells in absence of CPT | Potency, µM (highest dose often 46.2 µM), without a hit: at the top dose activity change, negative = growth inhibition, usual class: inhibitors | hit rate 15% among 420,000 | AID 686978, 2013 | DT40 Tdp1-/- hTDP1 cells, no CPT, ATP luminescence, 48 h; note: potency is the fitted concentration of half-maximal effect; nearly all actives have a fitted effect of over 55% in size
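Luminescent ATP content (CellTiter-Glo) served as the growth readout. Knockout chicken DT40 cells expressing human TDP1 were exposed to compounds without camptothecin for a minimum 48 hr at 37 °C.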
IL-1B inflam inh = blocks inflammasome-driven IL-1 beta release. THP-1 LPS/ATP IL-1B secretion, AlphaLISA, 16 h; hits give low values. activity change, % at 57.5 µM. hit rate 4.7% among 360,000. AID 743279; in the data active = activity change below about -50%; inconclusive = mostly about -30% to -49%
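Secreted IL-1B measured by AlphaLISA bead assay after 16 h compound exposure of THP-1 cells; compounds (final up to 57.5 uM) added 1 h before LPS (250 ng/mL) and ATP (1.25 mM) stimulation; lower signal means less secretion.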
TDP1 cell CPT = growth inhibition of DT40 Tdp1-/-;hTDP1 cells with camptothecin (screen for TDP1 inhibitors) | AID 686979 | hit rate 12% among 420,000 | chicken DT40 Tdp1-/-;hTDP1 cells + 20 nM CPT, ATP luminescence, 48 h | Potency, µM (top dose mostly 46.2 µM), for inactives: at the highest dose activity change, negative = growth inhibition, hits mostly inhibitors; note: potency is the fitted concentration of half-maximal effect; nearly all actives have a fitted effect of over 55% in size
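Chicken DT40 Tdp1-/- cells stably complemented with human TDP1 were seeded at 400 cells/well in medium containing 20 nM camptothecin, exposed to pin-transferred compounds, and grown at 37 °C for at least 48 hr. Viability was read as ATP luminescence.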
ELG1 repair inh = inhibitors of ELG1-dependent DNA repair in HEK293T cells; hit rate 2.3% among 330,000; HEK293T ELG1-luciferase reporter, luminescence, 16 h; DNA damage induced by 5-fluorouridine; Potency, µM (highest dose often 46.1 µM), without a hit: at the top dose activity change, negative = inhibition, most hits filed as inhibitors; note: potency is the fitted concentration of half-maximal effect; nearly all actives have a fitted effect of over 55% in size
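In this reporter screen, reduction of luminescence relative to DMSO vehicle indicated activity. Compounds and 5-fluorouridine were added together to 2,000 cells per well, incubated for 16 hr at 37 °C, then developed with ONE-Glo.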
Gal4-VP16 FLuc = counter-screen for ROR gamma inhibitors: Gal4-VP16 reporter; Drosophila S2 Gal4-VP16 UAS-luciferase, luminescence, 20 h; Potency, µM (highest dose often 53.6 µM), for inactives: at the top dose activity, negative = inhibition, most hits filed as inhibitors; hit rate 3.5% among 310,000; AID 2546;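 note: Gal4-VP16 expression switched on by copper sulfate through the metallothionein promoter; potency is the fitted concentration of half-maximal effect; nearly all actives have a fitted effect of over 50% in size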
Numbers without * were called inactive; ? = inconclusive; / = no result shown; ! = repeats disagree. This is a sample that favours compounds with a hit; in the whole collection about 21% have one here. Unless noted, calls come from the whole dose curve; as a rule, active = well fitted curve in the direction sought with a large enough effect; inconclusive = small, poorly fitted or top-dose-only effect, or another doubt; inactive = no such curve, though single readings can be large; an effect the other way counts as inactive or inconclusive. % is set by controls: 0 for no effect and ±100 for the full control effect.

SMILES	RORgamma inh	TDP1 cell noCPT	IL-1B inflam inh	TDP1 cell CPT	ELG1 repair inh	Gal4-VP16 FLuc
CC[C@]12c3[nH]c4ccccc4c3CCN1C(=O)C(CC(=O)NCC13CC4CC(CC(C4)C1)C3)C[C@@H]2C(=O)N1CCN(C(=O)C2CC2)CC1 (stereo partly specified)	/	5.2µM*	0	5.2µM*	-6%	/
COC(=O)[C@H]1C[C@@H]1[C@H](N)c1ccccc1	4%	-2%	19	0%	8%	2%
CCn1ccc2c(OCC(=O)NCc3ccccc3)cccc2c1=O	/	?	/	-8%	/	/
CSCCNC(=O)C1(C)CCN1C(=O)c1ccc(C(C)(C)C)cc1 (stereo unspecified)	/	15µM*	31	18µM*	/	/
CCCn1c(=N)c(C(=O)NC2CCCC2)cc2c(=O)n3cccc(C)c3nc21	?	12µM*	-21	?	?	-14%
CCc1nc(NCc2ccc3c(c2)OCO3)c2oc3ccccc3c2n1	-25%	18µM*	12	13µM*	-19%	3%
CC(NC(=O)Cn1ccc2cc(S(=O)(=O)N3CCCCCC3)ccc21)c1ccccc1 (stereo unspecified)	/	18µM*	/	?	/	/
COC(=O)C1CC2=C(CCCC2=O)N(c2ccccc2)C1=O (stereo unspecified)	/	-2%	22	-14%	/	/
Clc1ccc(-c2cn3c(n2)CCC3)cc1	?	?	-3	?	?	11%
Cc1nnc2ccc(N3CCN(c4cccc(C(F)(F)F)c4)CC3)nn12	-28%	16µM*	45	26µM*	-16%	-13%
CCOc1ccc(OCCC(=O)OCC(=O)Nc2cc(OCC)c(N3CCOCC3)cc2OCC)cc1	/	26µM*	-13	18µM*	-11%	/
